ZTA counter – ZTA (EBV) inhibition in EBNA-1 counter-screen. P03206. inhibition, % at 11 µM. ZTA-DNA binding, fluorescence polarization. AID 2234. hit rate 0.15% among 320,000; in the data active = inhibition above about 33%
Target sequence (P03206 whole entry, looked up): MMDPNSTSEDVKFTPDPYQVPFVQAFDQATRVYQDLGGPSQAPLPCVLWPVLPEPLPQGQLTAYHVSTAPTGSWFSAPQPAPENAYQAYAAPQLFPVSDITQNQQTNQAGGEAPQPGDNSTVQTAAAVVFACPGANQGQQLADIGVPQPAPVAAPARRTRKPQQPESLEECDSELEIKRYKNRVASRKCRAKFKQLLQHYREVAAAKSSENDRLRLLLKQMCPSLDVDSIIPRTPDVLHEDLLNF
EBNA-1 inh – blocks EBNA-1 binding to DNA | EBNA-1 DNA binding, fluorescence polarization | inhibition, % at 14.8 µM | hit rate 0.34% among 300,000; in the data active = inhibition above about 28%
aDG glyco up – increases alpha dystroglycan glycosylation; activation, % at 10 µM; Pro5-aDG cells, alpha-DG glycosylation AlphaScreen (IIH6); 0% Pro5, 100% B10-LARGE cell signal; hit rate 0.22% among 360,000; AID 624168;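 active = activation of at least 8% versus controls, or a plate z-score of at least 8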;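 note: Pro5 are CHO cells carrying HIG-tagged alpha-DG that lacks glycosylation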
Rev-erbA mod – modulates human Rev-erb alpha binding to DNA | P20393 | Rev-erbα–FITC-DNA binding, fluorescence polarization, 90 min | activity, % at 10 µM | hit rate 0.79% among 370,000;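 active = activity above about 14%, limit read from the data; passing the limit was not always enough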;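 note: 0% = DMSO wells with 35 nM protein and 100% = DMSO wells with 750 nM protein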
PG9 binder – PG9 antibody binding by small molecule | inhibition, % at 6.7 µM | AID 624416 | TR-FRET gp120-PG9 antibody binding | hit rate 0.43% among 360,000; in the data active = inhibition above about 8.5%
p47phox inh – blocks human p47phox regulatory protein of NADPH oxidases. P14598. AID 1274. p47phox/p22phox peptide binding, fluorescence polarization, 2 h. hit rate 0.53% among 220,000. inhibition, % at 24.7 µM;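 active = inhibition above about 30%, limit read from the data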;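 note: 0% = p47phox with labelled peptide and 100% = labelled peptide alone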
PG9 bind confirm – confirmation of small molecules binding HIV-1 gp120 antibody PG9; shares compounds with PG9 binder; TR-FRET PG9 antibody binding, biochemical; inhibition, % at 6.7 µM; hit rate 90% among 1,500; AID 651571; in the data active = inhibition above about 9%
PGV04 Ab binding – binds control antibody PGV04 in PG9 binder counter-screen | shares compounds with PG9 binder | TR-FRET PGV04 antibody-gp120 binding, biochemical | inhibition, % at 6.7 µM | hit rate 95% among 1,500; in the data active = inhibition above about 9.5%
An asterisk follows results filed as active; . = not tested or not shown. Compounds with a hit are over-represented: about 1.9% of the library has one in this group of screens.

SMILES | ZTA counter | EBNA-1 inh | aDG glyco up | Rev-erbA mod | PG9 binder | p47phox inh | PG9 bind confirm | PGV04 Ab binding
CC(=O)C(C(C)=O)c1c(Cl)c(O)c(O)c2c(C(=O)c3ccccc3)coc12 | -3 | -17 | 2 | 2 | 12* | -1 | 18* | 20*
CCCC1CCC2(CCCN2CCOC(=O)Nc2ccc(F)cc2)CC1 (stereo not given) | . | . | . | -3 | . | . | . | .
COc1ccc(Cn2c(NC(=O)c3ccccc3)nc(Cc3ccccc3)c2-c2ccccc2)cc1 | . | . | . | 8 | . | . | . | .
CCOC(=O)c1cnc(-n2nc(C)cc2C)nc1Nc1ccc(O)cc1 | 8 | 5 | 0 | -8 | -2 | 1 | . | .
O=C(O)C1CCC(Cn2c(SCc3cc(=O)n4cc(Br)ccc4n3)nc3ccsc3c2=O)CC1 (stereo not given) | 2 | -4 | 0 | 8 | 22* | -7 | 30* | 50*
O=C(Nc1nc(-c2ccccc2)nc2ccccc12)c1ccc(F)cc1 | 3 | 4 | -1 | 2 | 11* | 13 | 16* | 27*
Cc1cc(N2C(=O)C(O)=C(C(=O)c3cc4ccccc4o3)C2c2ccc(Cl)cc2)no1 (stereo not given) | 16 | -2 | 0 | 7 | 26* | . | 33* | 51*
COc1cccc(-c2nnc(NC(=O)Cc3cccs3)s2)c1 | 15 | 8 | 0 | 16 | 13* | -16 | 18* | 39*
CCOc1ccc(-c2ccc(SCC)nn2)cc1 | 9 | -3 | 0 | -2 | 0 | -3 | . | .
O=C(Cc1ccccc1)Nc1nnc(-c2cccs2)s1 | -2 | 11 | 0 | 9 | 12* | -10 | 19* | 31*
Brc1cccc(OCCSc2ncccn2)c1 | -6 | -12 | 1 | -1 | 1 | 1 | . | .
Cc1cc(C)c2oc(-c3ccc(C)c(NC(=S)NC(=O)c4cccs4)c3)nc2c1 | 5 | 2 | 0 | -4 | 0 | 14 | . | .
N#Cc1c(-c2ccccc2)cc(-c2cccs2)nc1SCC(=O)O | -4 | -1 | 0 | 3 | 1 | . | . | .
CC(C)CN1CN2Cc3ccccc3C2CS1(=O)=O (stereo not given) | . | . | . | 0 | . | . | . | .
O=C(CCCC1=NS(=O)(=O)c2ccccc2N1)N1CCN(c2ccccc2Cl)CC1 | . | . | . | -2 | . | . | . | .
Cc1ccc(Cn2cc(CN3[C@@H](CC(C)C)COc4cccc(F)c4S3(=O)=O)nn2)cc1 | . | . | . | 1 | . | . | . | .
CCCOc1ccc(/C(O)=C2/C(=O)C(=O)N(c3ccccn3)C2c2ccc(OC)cc2)cc1C (stereo not given) | -7 | 19 | 0 | -4 | 17* | . | 25* | 36*
O=C(O)c1ccc2c(c1)C(=O)N(c1cccc(C(=O)/C=C/c3ccccc3)c1)C2=O | 6 | -12 | 0 | 0 | 1 | 10 | . | .
CSc1ncccc1C(=O)OCC(=O)c1ccc(C)s1 | . | . | 0 | 17 | 16* | . | 16* | 38*
Cc1ccc(C(=O)C2=C(O)C(=O)N(CCCN3CCOCC3)C23C(=O)N(C)c2ccccc23)o1 (stereo not given) | -5 | -17 | 0 | -5 | 9.1* | -16 | 19* | 23*
C[C@H](Cc1cc2c(c(C(N)=O)c1)N(CCCO)CC2)NCCOc1ccccc1OCC(F)(F)F | . | . | . | -7 | . | . | . | .
Cc1ccc(C2/C(=C(\O)c3ccc4c(c3)OCCO4)C(=O)C(=O)N2CC2CCCO2)cc1 (stereo not given) | . | . | 0 | 8 | 9.7* | . | 20* | 22*
Cc1ccc(Nc2nc(N)nc(CSC(=S)N3CCOCC3)n2)cc1 | -11 | -12 | 0 | 3 | -1 | -6 | . | .
O=C1CC(c2ccc3c(c2)OCO3)N=C2N(Cc3ccc4c(c3)OCO4)C/C(=C/c3ccccc3)N12 (stereo not given) | . | . | . | -3 | . | . | . | .
Cc1ccnc(NC(=S)N2CC3CN(c4cccc(C(F)(F)F)c4)CC3C2)c1 (stereo not given) | . | . | . | -5 | . | . | . | .
Cc1ccc(S(=O)(=O)c2nnn3c2nc(N2CCC(C(N)=O)CC2)c2ccccc23)cc1C | 8 | 0 | 0 | -3 | -2 | . | . | .

Source: PubChem BioAssay (several laboratories)
